BAZ2B block = inhibitors of human BAZ2B bromodomain | Q9UIF8 | Potency, µM (titrated, usually from 114 µM), actives largely listed as inhibitors | AID 504333 | AlphaScreen BAZ2B-H3K14Ac peptide displacement | actives 4.4% (n = 360,000); also: nearly all actives have a fitted effect of over 60% in size
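AlphaScreen luminescence quantifies BAZ2B engagement of H3K14Ac peptide; the protein and biotinylated peptide are both at 50 nM final, buffer PBS pH 7.4 with 0.01% Tween-20, all steps at room temperature.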
JMJD2A Tudor = JMJD2A Tudor domain (human) inhibition | O75164 | AlphaScreen JMJD2A-Tudor / H3K4me3 peptide binding | AID 504339 | actives 4.4% (n = 390,000) | Potency, µM (highest dose often 114 µM), usual class: inhibitors; also: nearly all actives have a fitted effect of over 50% in size
GLS inhibitor = glutaminase GLS (human) inhibition | GLS enzymatic activity, qHTS titration | Potency, µM (top dose mostly 45.5 µM), hits mostly inhibitors | O94925 | actives 0.21% (n = 410,000)
Target sequence (O94925 whole entry, looked up): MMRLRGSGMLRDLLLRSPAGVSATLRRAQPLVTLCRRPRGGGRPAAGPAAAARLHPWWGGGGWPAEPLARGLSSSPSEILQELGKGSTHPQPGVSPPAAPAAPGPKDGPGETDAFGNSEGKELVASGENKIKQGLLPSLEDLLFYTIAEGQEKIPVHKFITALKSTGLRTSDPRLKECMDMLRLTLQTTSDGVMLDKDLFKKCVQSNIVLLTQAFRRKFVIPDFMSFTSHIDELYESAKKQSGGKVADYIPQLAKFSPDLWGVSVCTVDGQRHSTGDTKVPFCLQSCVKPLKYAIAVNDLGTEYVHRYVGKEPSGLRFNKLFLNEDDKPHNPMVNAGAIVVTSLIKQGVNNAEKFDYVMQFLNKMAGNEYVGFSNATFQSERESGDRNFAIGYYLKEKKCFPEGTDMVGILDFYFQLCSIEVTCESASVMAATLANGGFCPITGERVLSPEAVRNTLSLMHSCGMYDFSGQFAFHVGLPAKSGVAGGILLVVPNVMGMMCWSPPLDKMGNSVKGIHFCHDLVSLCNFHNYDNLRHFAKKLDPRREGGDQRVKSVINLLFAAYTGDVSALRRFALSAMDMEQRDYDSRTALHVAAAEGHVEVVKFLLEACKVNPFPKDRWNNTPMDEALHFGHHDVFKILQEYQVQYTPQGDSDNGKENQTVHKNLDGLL
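Read-out is an Amplex red fluorescence increase coupled through glutamate oxidase and HRP, measured before and after 30 min room-temperature incubation. hKGA is in 45 mM KH2PO4 (pH 8.2) with 0.02% Tween-20; glutamine added as 1mM solution.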
HP1b binding inh = inhibitors of HP1-beta chromodomain binding to methylated histone tails. AlphaScreen HP1-beta / biotin-H3K9me3 peptide binding. Potency, µM (doses to about 114 µM), usual class: inhibitors. actives 0.56% (n = 390,000). AID 540317; also: nearly all actives have a fitted effect of over 70% in size
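Compound inhibition of the preformed complex between 50 nM HP1-beta and 50 nM biotinylated H3K9me3 peptide was read by AlphaScreen. Buffer was PBS pH 7.4 with 0.01% Tween-20. Incubations ran 30 min at room temperature, with 10 ug/mL donor/acceptor beads.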
G9a inh = G9a (human) methyltransferase inhibition | Q96KQ7 | G9a H3K9 monomethylation, AlphaScreen, 2 h | Potency, µM (top dose mostly 102 µM), most hits filed as inhibitors | actives 8.8% (n = 350,000) | AID 504332; also: nearly all actives have a fitted effect of over 75% in size
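G9a (20 nM) was preincubated 15 min with compound, then reacted 2 h at room temperature with 500 nM biotin-H3K9 peptide and 20 µM SAM. Monomethyl-H3K9 detected by AlphaScreen using anti-H3K9me1 antibody.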
Large screens that a line does not name were inactive; ! = repeats disagree. Hits are enriched below; roughly 10% of the tested compounds scored in any of these assays. Calls follow the shape of the dose curve; as a rule, active = well fitted curve in the direction sought with a large enough effect; inconclusive = small, poorly fitted or top-dose-only effect, or another doubt; inactive = no such curve, though single readings can be large; an effect the other way counts as inactive or inconclusive.

Cc1nc(N)nc(N)c1CCCc1ccc(Cl)c(Cl)c1	none (no result: BAZ2B block, G9a inh)
COc1ccc(N2CCN(CC(O)COc3c(OC)cccc3OC)CC2)cc1 (stereo unspecified)	BAZ2B block 79.4µM, JMJD2A Tudor 56.2µM!, G9a inh 35.5µM
CC(=O)c1cc(-c2ccccc2)n(CCC(=O)Nc2ccc(C(C)C)cc2)c1C	BAZ2B block inconclusive, G9a inh inconclusive
COc1ccc(CN2CCNC(=O)C2CC(=O)N(C)Cc2nccs2)c(OC)c1 (stereo unspecified)	none
O=C(NCCO)Nc1ccc2nc(-c3ccco3)c(-c3ccco3)nc2c1	BAZ2B block 3.2µM (no result: JMJD2A Tudor, GLS inhibitor, HP1b binding inh, G9a inh)
O=C(COC(=O)C1CC2C=CC1C2)NCc1ccco1 (stereo unspecified)	BAZ2B block 28µM, JMJD2A Tudor 40µM, GLS inhibitor inconclusive, HP1b binding inh 79µM, G9a inh inconclusive
COC(=O)C(c1ccccc1Cl)N1CCc2sccc2C1 (stereo unspecified)	none (no result: BAZ2B block, JMJD2A Tudor, HP1b binding inh)
CCN(CC)S(=O)(=O)c1cc(Cl)ccc1OC	none
CCn1c(-c2cccc(S(=O)(=O)N3CCCC3)c2)n[nH]c1=S	JMJD2A Tudor 6.3µM, G9a inh 8.9µM
O=C(N/N=C/c1cc([N+](=O)[O-])ccc1N1CCNCC1)c1ccc([N+](=O)[O-])cc1	none
CN(C)c1ccc(N/C(=N\S(=O)(=O)c2cccs2)c2ccccc2)cc1	BAZ2B block 45µM, JMJD2A Tudor 45µM, HP1b binding inh inconclusive, G9a inh 4.5µM
Nc1cccc2[nH]c(C(F)(F)F)nc12	BAZ2B block 56µM, JMJD2A Tudor inconclusive, HP1b binding inh inconclusive, G9a inh 28µM
O=C(CNCCC1=CCCCC1)Nc1ccc(N2CCCCCC2)cc1	BAZ2B block 13µM, JMJD2A Tudor 20µM, HP1b binding inh 16µM, G9a inh inconclusive
O=S(=O)(c1ccc(Cl)cc1)N1CCN(c2nc(Nc3cc(Cl)ccc3O)nc3ccccc23)CC1	none (no result: BAZ2B block, GLS inhibitor, G9a inh)
CN(c1ccccc1)S(=O)(=O)c1ccc(Cl)c(C(=O)Nc2ccc(N3CCOCC3)cc2)c1	BAZ2B block inconclusive, JMJD2A Tudor inconclusive, G9a inh 50.1µM
C[C@@H]1NC(=O)c2cc([N+](=O)[O-])cc(I)c2NCCCC[C@@H](C(N)=O)NC(=O)[C@H](CC(N)=O)NC1=O	BAZ2B block inconclusive, G9a inh 32µM
CCN1C(=O)C2CCCCN2c2ccc(C(=O)NCCOC)cc21 (stereo unspecified)	G9a inh 79µM
O=C(CNCC1CCCO1)Nc1ccc(N2CCCCCC2)cc1 (stereo unspecified)	BAZ2B block 35µM, JMJD2A Tudor 3.2µM, HP1b binding inh 14µM, G9a inh inconclusive
CC(C)(C)c1nnc(N/N=C/c2ccccc2)n(N)c1=O	none
CN1C(=O)c2ccccc2Sc2ccc(NC(=O)c3ccccc3F)cc21	none
CCOc1cc(/C=N/NC(=O)CNc2cccc(C)c2)ccc1OC(=O)c1ccccc1	BAZ2B block inconclusive, JMJD2A Tudor inconclusive
COc1ccc(-c2cn[nH]c2N)c(OC)c1	none
CN(C)c1ccc(CNc2nc(-c3ccccc3)nn2S(C)(=O)=O)cc1	BAZ2B block 35.5µM, JMJD2A Tudor 56.2µM, HP1b binding inh inconclusive, G9a inh 28.2µM
COC(=O)c1cccc(Nc2nn3c(=O)c4cc5c(cc4nc3s2)OCO5)c1	none
CC(=O)N1c2ccc(S(=O)(=O)NCC3CCC(C(=O)Nc4ncccc4C)CC3)cc2CC1C (stereo unspecified)	none
O=c1oc2ccccc2cc1-c1cn2ccccc2n1	none
CCOC(=O)c1cc2c(C)n(-c3ccc(OCC)cc3)c(C)c2ccc1=O	BAZ2B block 50µM, JMJD2A Tudor inconclusive, HP1b binding inh inconclusive (no result: G9a inh)
COc1ccc(S(=O)(=O)N2CCC(C(=O)NCCC(=O)NCc3cccnc3)CC2)cc1	none (no result: BAZ2B block, JMJD2A Tudor, HP1b binding inh, G9a inh)
CCOC(=O)c1c(-c2ccccc2)oc2ccc(O)c(CN3CCCC3)c12	G9a inh 44.7µM (no result: GLS inhibitor)
COCCNC(=O)c1onc(CSc2ccccn2)c1C(=O)NCCOC	none (no result: BAZ2B block, G9a inh)
Cc1cccc(/C=C2\CS/C(=C\c3cccc(C)c3)C2=O)c1	BAZ2B block 50.1µM, JMJD2A Tudor inconclusive, HP1b binding inh inconclusive, G9a inh inconclusive
COC(=O)CC(N)c1ccc(Br)cc1 (stereo unspecified)	none
N#CC(C#N)=C1NC(N)=C(C#N)C(c2ccccc2)=C1C#N	BAZ2B block inconclusive, G9a inh 3.5µM (no result: JMJD2A Tudor, GLS inhibitor, HP1b binding inh)
CCOc1ccccc1OCCCOc1ccc(C)cc1Br	none (no result: G9a inh)
COc1ccc(-n2cc(C(=O)OCc3ccc(Cl)cc3)c3ccccc3c2=O)cc1	GLS inhibitor inconclusive
Cc1ccccc1CS(=O)(=O)c1ncc(Cl)c(C(=O)Nc2ccc(F)cc2)n1	G9a inh 22µM
O=C(COc1ccccc1F)Nc1ccccc1OCc1cc(=O)n2ccccc2n1	none
COC(=O)[C@@]12CCCCN1[C@H](c1ccc(-c3ccc4c(c3)OCO4)cc1)[C@H]1C(=O)N(C)C(=O)[C@H]12	none (no result: BAZ2B block, G9a inh)
COC(=O)c1c(NC(=O)c2ccco2)sc2c1CCN(C(C)C)C2	G9a inh 31.6µM
CC(=O)N1CCN(CC(=O)Nc2ccc(Cl)c(S(=O)(=O)N(C)C)c2)CC1	none
CCn1c(SCC(=O)N2CCCCC2C)nnc1-c1ccco1 (stereo unspecified)	G9a inh 35µM
Cc1cc(C)c(C)c(SCC(=O)Nc2oc(C)c3c(C)n[nH]c(=O)c23)c1C	G9a inh 3.98µM
C=CCN1C(=O)S/C(=C/c2ccc(Sc3nc4ccccc4[nH]3)o2)C1=O	G9a inh 2µM
CN(c1ccc(-c2csc(NC(=O)CCCc3nc4ccccc4c(=O)[nH]3)n2)cc1)S(C)(=O)=O	none (no result: BAZ2B block, JMJD2A Tudor, HP1b binding inh, G9a inh)
S=C(NCc1cccnc1)Nc1cccc2ccccc12	none
COc1ccc(-c2cc(=O)c3cc(C)ccc3[nH]2)cc1	G9a inh inconclusive
COc1cc(C(=O)N=c2sc3c(C)ccc(OC)c3n2C)cc(OC)c1OC	none (no result: G9a inh)
COc1ccccc1NC1CCCCC1NS(=O)(=O)c1ccccc1 (stereo unspecified)	BAZ2B block inconclusive, G9a inh inconclusive
COc1cccc(CNCc2ccco2)c1O	JMJD2A Tudor 17.8µM, HP1b binding inh inconclusive (no result: G9a inh)
CCCCn1nnnc1C1(C)CCC(=O)N1Cc1ccco1 (stereo unspecified)	none (no result: BAZ2B block, JMJD2A Tudor, HP1b binding inh, G9a inh)
COc1cc(CNC(=O)c2sc3ncccc3c2-n2cccc2)cc(OC)c1OC	none
Cn1nccc1C(=O)N1CCCC(N2CCN(Cc3ccc4c(c3)OCO4)CC2)C1 (stereo unspecified)	none
O=[N+]([O-])c1cc(Cl)ccc1N1CCOCC1	BAZ2B block inconclusive, G9a inh inconclusive

High-throughput results deposited in PubChem by National Center for Advancing Translational Sciences (NCATS).
